# Data published in PubChem BioAssay (NCI).
# This is part of a sample that, as a whole, favours compounds with a hit. Of some 79,000 tested, about 15% had one in any assay. Values without a mark were called inactive. Calls of active or inactive are those of the source. Cut-off read from the data, not from the text of the source: active = growth inhibition above about 70%; inactive = the rest.
# Key:
# [1] = NCI Yeast Anticancer Drug Screen. Data for the rad50 strain (AID 155);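 note: 0% = growth of vehicle-only cultures of the same strain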; conditions: S. cerevisiae rad50 strain growth inhibition, stronger effect = higher value
# Summary of the method: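 Vehicle-treated cultures provide the reference for the growth inhibition reported for compound-exposed, repair-deficient yeast.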
# [2] = NCI Yeast Anticancer Drug Screen. Data for the mec2-1 strain (AID 157); conditions: S. cerevisiae mec2-1 strain, stronger effect = higher value
# Summary of the method: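 Mutant yeast (mec2-1) grown with compound; growth inhibition relative to vehicle control reported.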
# [3] = NCI Yeast Anticancer Drug Screen. Data for the sgs1 mgt1 strain (AID 161);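 note: 0% = growth of cultures given vehicle only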; conditions: S. cerevisiae sgs1 mgt1 strain, stronger effect = higher value
# Summary of the method: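 Compounds are added to genetically altered yeast, and growth is compared with cultures given vehicle alone to give percent inhibition.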
# [4] = NCI Yeast Anticancer Drug Screen. Data for the cln2 rad14 strain (AID 165);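 note: 0% = growth equal to vehicle treated cultures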; conditions: S. cerevisiae cln2 rad14 strain, stronger effect = higher value
# Summary of the method: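 Readout is yeast growth inhibition versus vehicle-treated controls, using a strain with cln2 and rad14 alterations exposed to compound.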
# [5] = NCI Yeast Anticancer Drug Screen. Data for the bub3 strain (AID 167); conditions: S. cerevisiae bub3 mutant strain, stronger effect = higher value
# Summary of the method: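 Mutant yeast screening strain plus compound; vehicle-treated cultures serve as the 0% inhibition reference.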
# [6] = NCI Yeast Anticancer Drug Screen. Data for the mlh1 rad18 strain (AID 175); conditions: S. cerevisiae mlh1 rad18 strain growth inhibition, stronger effect = higher value
# Summary of the method: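 Genetically defined yeast (DNA repair-deficient) exposed to compounds; growth inhibition determined relative to vehicle.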
# [7] = at 5.0 µM (retest, dose inferred, filed as 0.5)
# [8] = at 50.0 µM (retest, dose inferred, filed as 5.0)
Compound,"growth inhibition [1, 7] [%]","growth inhibition [1, 8]",growth inhibition ([1]; at 50.0 µM),"growth inhibition [2, 7] [%]","growth inhibition [2, 8]",growth inhibition ([2]; at 50.0 µM),"growth inhibition [3, 7] [%]","growth inhibition [3, 8]",growth inhibition ([3]; at 50.0 µM),"growth inhibition [4, 7] [%]","growth inhibition [4, 8]",growth inhibition ([4]; at 50.0 µM),"growth inhibition [5, 7] [%]","growth inhibition [5, 8]",growth inhibition ([5]; at 50.0 µM),"growth inhibition [6, 7] [%]","growth inhibition [6, 8]",growth inhibition ([6]; at 50.0 µM)
CC(=O)Nc1ccc(-c2cnc3ccccc3c2)cc1,5,29%,14.2%,-13,15%,6.2%,8,18%,4.25%,-5,-6%,36.5%,-5,-1%,11.2%,17,29%,9.15%
Cc1ccc(NC(=O)CSC(N)=O)cc1,4,92% (active),97.5% (active),4,96% (active),98.5% (active),3,94% (active),99.1% (active),2,94% (active),97.5% (active),4,96% (active),97.8% (active),2,94% (active),97.7% (active)
CC(=O)O[C@H]1CC[C@]2(C)C3=CC[C@]4(C)[C@@H](C(C)=O)CC[C@H]4[C@@]34C=C[C@]2(C1)C1C(=O)OC(=O)C14 (some centres not stated),2,2%,58.2%,2,6%,20.7%,1,7%,29.4%,4,4%,-24%,3,4%,56.9%,-20,-26%,70.8% (active)
O=S1(=O)CC(Cl)(Cl)C1,3,49%,19.6%,3,52%,2.85%,7,20%,15.1%,-1,25%,75.3% (active),4,58%,-17.8%,5,58%,11.6%
COc1ccc(CC2C(=O)NC(C)C(=O)N(C)C3Cc4ccc(cc4)Oc4cc(ccc4O)CC(C(=O)NC(C)C(=O)NC(C)C(=O)N2C)N(C)C3=O)cc1 (configuration not stated),-6,54%,61.1%,25,64%,39.8%,25,48%,66.5%,46,72% (active),70.5% (active),16,64%,59.6%,-1,77% (active),53.5%
CC(C)(C)NC1=NC(C(F)(F)F)(C(F)(F)F)NC(=O)N1,-19,91% (active),38.9%,-20,93% (active),40.8%,-52,88% (active),33.9%,-21,72% (active),21.3%,-56,95% (active),70.5% (active),-22,92% (active),12.4%
CN(C)CCC(/C=C/c1ccccc1)=N\Nc1c(F)c(F)c(F)c(F)c1F,-2,8%,58%,-2,1%,8.9%,2,-8%,35.4%,-3,6%,-3.55%,1,-14%,40%,-4,-2%,86.8% (active)
CCCCCCCCC(C)c1ccccc1O (configuration not stated),-150,96% (active),99.7% (active),-53,98% (active),99.7% (active),-68,96% (active),99.4% (active),-62,97% (active),99.4% (active),-56,96% (active),99.5% (active),-151,97% (active),99.4% (active)
CCOC(=O)c1csc(/C=C/c2cc(OC)c(OC)c(OC)c2)n1,0,3%,-1.2%,-1,1%,0.9%,-2,41%,46.4%,-4,-3%,-19.5%,1,6%,11.9%,-2,3%,-8.1%
